Several values for one entry are separate records, joined by “and”; a condition that tells them apart may be missing. Equal values may be shown once. Records with an inconclusive call do not appear. Some compounds were tested as several samples or in several runs, with calls that do not always agree. Activity calls are given as the source filed them. How the source made its calls, unless noted: active means hit-call score of the fitted dose curve at least 0.9, where 1 is the maximum; inactive means score below 0.9.
Assays:
[1] = read-out: Pyruvate Dehydrogenase Kinase 4 (PDK4), PDK4 (gene 5166); assay: LTEA_HepaRG_PDK4: Life Technologies and Expression Analysis (LTEA) Assay for Pyruvate Dehydrogenase Kinase 4 (PDK4) using HepaRG (AID 2283525); details: mRNA level, 48 h; actives raise or lower the signal
How it was run: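 In this multiplexed human HepaRG expression assay, cells are treated 48 h with test chemicals across an eight-point range starting at 100 uM. PDK4 mRNA changes, normalized to ACTB/GAPDH/POLR2A, are fitted in both directions relative to vehicle.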

[2] = read-out: NAD(P)H dehydrogenase [quinone] 1 (NQO1), NQO1 (gene 1728); assay: LTEA_HepaRG_NQO1: Life Technologies and Expression Analysis (LTEA) Assay for NAD(P)H dehydrogenase [quinone] 1 (NQO1) using HepaRG (AID 2283526); details: mRNA level, 48 h; actives raise or lower the signal
How it was run: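 Differentiated human HepaRG cells in serum-free induction medium, dosed in duplicate for 48 h at 8 half-log concentrations up to 100 uM in 0.5% DMSO. NQO1 mRNA by qRT-PCR normalized to ACTB, GAPDH, POLR2A; bidirectional fit versus DMSO baseline.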

[3] = read-out: Nuclear factor erythroid 2-related factor 2 (Homo sapiens) (UniProt Q16236); assay: LTEA_HepaRG_NFE2L2: Life Technologies and Expression Analysis (LTEA) Assay for Nuclear factor erythroid 2-related factor 2 (NFE2L2) Transcription Factor using HepaRG (AID 2283527); details: mRNA level, 48 h; actives raise or lower the signal
How it was run: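 Transcript level of NFE2L2 is the read-out, measured by microfluidic TaqMan qRT-PCR and normalized to three housekeeping genes. Human HepaRG cultures received test chemical for 48 h at up to 100 uM in half-log steps. Gain or loss of signal is fitted relative to 0.5% DMSO.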

[4] = read-out: succinate dehydrogenase complex iron sulfur subunit B (SDHB), SDHB (gene 6390); assay: LTEA_HepaRG_SDHB: Life Technologies and Expression Analysis (LTEA) Assay for succinate dehydrogenase complex iron sulfur subunit B (SDHB) using HepaRG (AID 2283528); details: mRNA level, 48 h; actives raise or lower the signal
How it was run: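 HepaRG cells (~100,000/well, plated 48 h) exposed in duplicate for 48 h in serum-free induction medium to 8-point half-log series from 100 uM in 0.5% DMSO; mRNA by qRT-PCR normalised to ACTB, GAPDH, POLR2A; bidirectional fit versus DMSO.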

[5] = read-out: Signal transducer and activator of transcription 3 (Homo sapiens) (UniProt P40763); assay: LTEA_HepaRG_STAT3: Life Technologies and Expression Analysis (LTEA) Assay for Signal transducer and activator of transcription (STAT3) using HepaRG (AID 2283529); details: mRNA level, 48 h; actives raise or lower the signal
How it was run: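 Read-out is STAT3 mRNA level by qRT-PCR, normalized to three housekeeping genes, in human HepaRG liver cells treated for 48 h. Concentrations ran from 100 uM downward in half-log steps; curves were fitted for gain or loss relative to 0.5% DMSO.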

[6] = read-out: solute carrier (SLCO1B1), SLCO1B1 (gene 10599); assay: LTEA_HepaRG_SLCO1B1: Life Technologies and Expression Analysis (LTEA) Assay for solute carrier (SLCO1B1) using HepaRG (AID 2283530); details: mRNA level, 48 h; actives raise or lower the signal
How it was run: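 Differentiated human HepaRG cells, plated 48 h, switched to serum-free induction medium and exposed in duplicate for 48 h to 8 half-log concentrations (top 100 uM) in 0.5% DMSO. SLCO1B1 mRNA by TaqMan qRT-PCR, normalized to ACTB/GAPDH/POLR2A.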

[7] = read-out: sulfotransferase 2A1 (SULT2A1), SULT2A1 (gene 6822); assay: LTEA_HepaRG_SULT2A1: Life Technologies and Expression Analysis (LTEA) Assay for sulfotransferase 2A1 (SULT2A1) using HepaRG (AID 2283531); details: mRNA level, 48 h; actives raise or lower the signal
How it was run: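 Differentiated human HepaRG cells in serum-free induction medium were exposed for 48 h to eight half-log concentrations (top 100 uM, 0.5% DMSO). SULT2A1 mRNA was measured by qRT-PCR, normalized to ACTB, GAPDH and POLR2A, and fitted bidirectionally against DMSO.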

[8] = read-out: Transforming Growth Factor (TGFA), TGFA (gene 7039); assay: LTEA_HepaRG_TGFA: Life Technologies and Expression Analysis (LTEA) Assay for Transforming Growth Factor (TGFA) using HepaRG (AID 2283532); details: mRNA level, 48 h; actives raise or lower the signal
How it was run: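 HepaRG (human liver line), 48 h exposure, 8 conc. half-log down from 100 uM, 0.5% DMSO vehicle, duplicates; serum-free induction medium. TGFA mRNA by TaqMan qRT-PCR, ACTB/GAPDH/POLR2A normalization; gain/loss fit vs DMSO.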

[9] = read-out: Transforming Growth Factor (TGFB1), TGFB1 (gene 7040); assay: LTEA_HepaRG_TGFB1: Life Technologies and Expression Analysis (LTEA) Assay for Transforming Growth Factor (TGFB1) Transporter using HepaRG (AID 2283533); details: mRNA level, 48 h; actives raise or lower the signal
How it was run: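 Differentiated human HepaRG cells in serum-free induction medium were exposed in duplicate for 48 h to eight concentrations (top 100 uM, half-log steps, 0.5% DMSO). TGFB1 mRNA was quantified by qRT-PCR, normalized to ACTB, GAPDH, POLR2A, and fitted bidirectionally against DMSO.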

[10] = read-out: TIMP1, TIMP1 (gene 7076); assay: LTEA_HepaRG_TIMP1: Life Technologies and Expression Analysis (LTEA) Assay for TIMP1 using HepaRG (AID 2283534); details: mRNA level, 48 h; actives raise or lower the signal
How it was run: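 Differentiated human HepaRG cells in serum-free induction medium were exposed 48 h to chemicals (8 half-log concentrations, top 100 uM, 0.5% DMSO). TIMP1 mRNA was quantified by TaqMan qRT-PCR, normalized to ACTB/GAPDH/POLR2A; bidirectional fit versus DMSO.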

[11] = read-out: Tumor necrosis factor receptor 1 (TNFRSF1A), TNFRSF1A (gene 7132); assay: LTEA_HepaRG_TNFRSF1A: Life Technologies and Expression Analysis (LTEA) Assay for Tumor necrosis factor receptor 1 (TNFRSF1A) using HepaRG (AID 2283535); details: mRNA level, 48 h; actives raise or lower the signal
How it was run: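 Differentiated human HepaRG cells were exposed in duplicate for 48 h in serum-free induction medium to eight concentrations (top 100 uM, half-log steps, 0.5% DMSO). TNFRSF1A mRNA was quantified by qRT-PCR, normalized to ACTB, GAPDH and POLR2A, then fitted bidirectionally against DMSO.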

[12] = read-out: Thyroid Hormone Responsive (THRSP), THRSP (gene 7069); assay: LTEA_HepaRG_THRSP: Life Technologies and Expression Analysis (LTEA) Assay for Thyroid Hormone Responsive (THRSP) using HepaRG (AID 2283536); details: mRNA level, 48 h; actives raise or lower the signal
How it was run: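 mRNA induction or loss relative to 0.5% DMSO vehicle was fitted bidirectionally across an eight-point curve whose highest exposure was 100 uM. Human HepaRG liver cells received chemicals in duplicate over 48 h before RNA extraction.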

[13] = read-out: Cellular tumor antigen p53 (Homo sapiens) (UniProt P04637); assay: LTEA_HepaRG_TP53: Life Technologies and Expression Analysis (LTEA) Assay for Tumor Protein P53 (TP53) using HepaRG (AID 2283537); details: mRNA level, 48 h; actives raise or lower the signal
How it was run: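 Differentiated HepaRG cells in serum-free induction medium exposed 48 h in duplicate to 8 half-log concentrations, top 100 uM, 0.5% DMSO. TP53 mRNA by TaqMan qRT-PCR (Fluidigm), normalized to ACTB, GAPDH, POLR2A; fitted bidirectionally versus DMSO.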

[14] = read-out: UDP glucuronosyltransferase (UGT1A1), UGT1A1 (gene 54658); assay: LTEA_HepaRG_UGT1A1: Life Technologies and Expression Analysis (LTEA) Assay for UDP glucuronosyltransferase (UGT1A1) using HepaRG (AID 2283538); details: mRNA level, 48 h; actives raise or lower the signal
How it was run: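 HepaRG cells, 0.5% DMSO vehicle, 48 h exposure in serum-free induction medium to 8-point half-log series topping at 100 uM, in duplicate. UGT1A1 mRNA by Fluidigm qRT-PCR, normalized to ACTB/GAPDH/POLR2A; bidirectional fit versus DMSO.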

[15] = read-out: UDP glucuronosyltransferase (UGT1A6), UGT1A6 (gene 54578); assay: LTEA_HepaRG_UGT1A6: Life Technologies and Expression Analysis (LTEA) Assay for UDP glucuronosyltransferase (UGT1A6) using HepaRG (AID 2283539); details: mRNA level, 48 h; actives raise or lower the signal
How it was run: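 Human HepaRG cells were dosed for 48 h in serum-free induction medium with 0.5% DMSO vehicle, eight-point half-log series from 100 uM, in duplicate. UGT1A6 mRNA was measured by qRT-PCR, normalized to ACTB, GAPDH, POLR2A, and fitted bidirectionally against DMSO.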

[16] = read-out: X-box binding protein 1 (XBP1), XBP1 (gene 7494); assay: LTEA_HepaRG_XBP1: Life Technologies and Expression Analysis (LTEA) Assay for X-box binding protein 1 (XBP1) using HepaRG (AID 2283540); details: mRNA level, 48 h; actives raise or lower the signal
How it was run: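 Differentiated human HepaRG cells in serum-free induction medium were exposed in duplicate for 48 h to eight half-log concentrations up to 100 uM in 0.5% DMSO. XBP1 mRNA was quantified by qRT-PCR, normalised to ACTB, GAPDH and POLR2A, with bidirectional fitting against DMSO.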

[17] = LTEA_HepaRG_LDH_cytotoxicity: Cytotoxicity Assessment in the Life Technologies and Expression Analysis (LTEA) Assay (AID 2283563; active means hit-call score of the fitted dose curve at least 0.9, where 1 is the maximum;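 on AC50: LDH activity released into spent culture medium as a marker of cell death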)
How it was run: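 Differentiated human HepaRG cells, plated 48 h beforehand, were switched to serum-free induction medium and exposed for 48 h to eight half-log concentrations (top 100 uM) in 0.5% DMSO. LDH was measured in spent medium; activity was fitted relative to DMSO vehicle.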

[18] = ATG_XTT_Cytotoxicity: Cytotoxicity Assessment in the Attagene TRANS-FACTORIAL HepG2 Assay (AID 2283584; active means hit-call score of the fitted dose curve at least 0.9, where 1 is the maximum;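 on AC50: cells exposed to compound for 24 h before reading; active means loss of viability signal versus DMSO baseline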)
How it was run: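 HepG2 human liver cells, transiently transfected with multiple GAL4-UAS reporter units, were dosed and read at 24 h by XTT as cell number. Loss of signal was fitted relative to DMSO negative control baseline.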

[19] = TOX21_p53_BLA_p2_viability: Viability Assessment in the Tox21 HCT-116 p53 Agonism Beta-lactamase Assay, Phase 2 (AID 2283591; active means hit-call score of the fitted dose curve at least 0.9, where 1 is the maximum;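 further: compound exposure lasted 16 h at 37 °C; actives lower the ATP signal meaning cytotoxicity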)
How it was run: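 Cytotoxicity readout: CellTiter-Glo ATP luminescence, 30 min at room temperature, after the beta-lactamase read. Cells were HCT116 exposed 16 h at 37C to compounds pin-transferred at 217-fold dilution from DMSO stocks.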

[20] = molecular target: Cellular tumor antigen p53 (Homo sapiens) (UniProt P04637); assay: TOX21_p53_BLA_p2_ratio: Tox21 HCT-116 p53 Agonism Beta-lactamase Assay, Ratio, Phase 2 (AID 2283592; active means hit-call score of the fitted dose curve at least 0.9, where 1 is the maximum)
How it was run: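 HCT116 cells carrying a p53-responsive beta-lactamase reporter were plated, incubated 5 h at 37C, then dosed with compounds in DMSO (217-fold dilution) for 16 h. CCF4-AM substrate was added for 2 h at room temperature; the 460/530 nm emission ratio gave gain-of-signal activity relative to DMSO.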

Measured: AC50

Sequence of Nuclear factor erythroid 2-related factor 2 (Homo sapiens) (Q16236 whole entry, looked up): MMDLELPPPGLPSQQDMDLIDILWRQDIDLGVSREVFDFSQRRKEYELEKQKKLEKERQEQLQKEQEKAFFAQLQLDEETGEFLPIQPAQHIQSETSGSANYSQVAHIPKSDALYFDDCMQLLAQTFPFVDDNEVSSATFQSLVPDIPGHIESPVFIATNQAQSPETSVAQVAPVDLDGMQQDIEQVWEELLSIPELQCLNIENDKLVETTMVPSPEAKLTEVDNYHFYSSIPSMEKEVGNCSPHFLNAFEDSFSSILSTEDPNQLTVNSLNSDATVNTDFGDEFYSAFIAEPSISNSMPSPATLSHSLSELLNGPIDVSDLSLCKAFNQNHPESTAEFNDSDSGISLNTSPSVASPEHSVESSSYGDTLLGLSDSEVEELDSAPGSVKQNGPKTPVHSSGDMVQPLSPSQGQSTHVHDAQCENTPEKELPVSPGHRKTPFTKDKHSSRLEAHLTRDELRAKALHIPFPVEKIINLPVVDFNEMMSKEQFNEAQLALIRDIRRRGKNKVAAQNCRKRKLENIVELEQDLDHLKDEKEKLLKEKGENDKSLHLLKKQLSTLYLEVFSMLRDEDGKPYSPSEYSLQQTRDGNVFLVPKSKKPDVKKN
Sequence of Cellular tumor antigen p53 (Homo sapiens) (P04637 whole entry, looked up): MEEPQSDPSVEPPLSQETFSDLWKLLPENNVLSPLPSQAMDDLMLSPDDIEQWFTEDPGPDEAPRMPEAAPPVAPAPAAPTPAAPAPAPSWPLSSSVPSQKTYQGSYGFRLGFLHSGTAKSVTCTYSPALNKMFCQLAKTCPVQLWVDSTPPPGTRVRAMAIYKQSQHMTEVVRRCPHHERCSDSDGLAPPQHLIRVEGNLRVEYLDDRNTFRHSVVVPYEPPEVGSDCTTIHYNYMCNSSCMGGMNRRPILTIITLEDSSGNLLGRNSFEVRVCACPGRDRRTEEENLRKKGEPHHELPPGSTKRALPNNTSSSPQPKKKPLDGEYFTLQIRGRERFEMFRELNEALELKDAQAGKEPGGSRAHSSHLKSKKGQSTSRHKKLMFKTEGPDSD
Sequence of Signal transducer and activator of transcription 3 (Homo sapiens) (P40763 whole entry, looked up): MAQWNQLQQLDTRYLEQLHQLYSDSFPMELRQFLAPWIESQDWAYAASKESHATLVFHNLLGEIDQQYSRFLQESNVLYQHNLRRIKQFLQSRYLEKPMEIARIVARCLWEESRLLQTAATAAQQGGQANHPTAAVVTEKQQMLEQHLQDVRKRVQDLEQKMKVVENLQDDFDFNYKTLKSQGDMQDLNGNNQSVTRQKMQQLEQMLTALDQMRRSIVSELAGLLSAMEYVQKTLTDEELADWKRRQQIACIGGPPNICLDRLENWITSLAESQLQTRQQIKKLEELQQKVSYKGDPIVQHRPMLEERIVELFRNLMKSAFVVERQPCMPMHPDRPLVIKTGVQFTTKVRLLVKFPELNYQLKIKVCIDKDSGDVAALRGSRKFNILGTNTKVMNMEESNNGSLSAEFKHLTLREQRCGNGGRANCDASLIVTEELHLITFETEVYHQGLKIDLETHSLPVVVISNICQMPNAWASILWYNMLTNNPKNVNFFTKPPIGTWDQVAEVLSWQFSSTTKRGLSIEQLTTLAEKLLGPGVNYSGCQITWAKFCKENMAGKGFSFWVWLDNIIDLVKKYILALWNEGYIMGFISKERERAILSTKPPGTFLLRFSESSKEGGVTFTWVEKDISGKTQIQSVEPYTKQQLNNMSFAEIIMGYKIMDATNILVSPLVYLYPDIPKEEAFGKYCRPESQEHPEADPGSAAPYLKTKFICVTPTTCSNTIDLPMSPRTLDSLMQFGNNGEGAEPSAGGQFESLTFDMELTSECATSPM

CCOC(=O)C(O)(c1ccc(Cl)cc1)c1ccc(Cl)cc1
inactive: [2] | [3] | [4] | [5] | [6] | [7] | [8] | [9] | [10] | [11] | [12] | [13] | [15] | [16] | [17] | [18]
active: [1] 36.2 µM | [14] 67.4 µM | [19] 67.1 µM and 17.8 µM | [20] 63.8 µM and 32.9 µM

CC(c1ccc(O)cc1)(c1ccc(O)cc1)c1ccc(O)cc1
inactive: [2] | [6] | [8] | [9] | [11] | [16] | [18]
active: [1] 70.9 µM | [3] 73.9 µM | [4] 50 µM | [5] 90.9 µM | [7] 84 µM | [10] 85.3 µM | [12] 23.9 µM | [13] 93.9 µM | [14] 68.9 µM | [15] 75.2 µM | [17] 76.5 µM | [19] 33.4 µM | [20] 62.8 µM

CCCCCCCCCc1ccc(O)cc1
active: [1] 63.2 µM | [14] 32.5 µM | [18] 151 µM
inactive: [2] | [3] | [5] | [6] | [7] | [8] | [9] | [10] | [11] | [12] | [13] | [15] | [16] | [17] | [18] | [19] | [20]

C1CC2OC2CC1C1CO1 (stereo not drawn)
inactive: [1] | [2] | [3] | [5] | [6] | [7] | [8] | [9] | [10] | [11] | [12] | [13] | [14] | [15] | [16] | [17] | [18] | [19] | [20]

CC#Cc1cc(C)nc(Nc2ccccc2)n1
inactive: [2] | [4] | [8] | [9] | [10] | [11] | [13] | [15] | [16] | [19] | [20]
active: [1] 19.2 µM | [3] 30.2 µM | [5] 6.11 µM | [6] 29.2 µM | [7] 5.75 µM | [12] 6.1 µM | [14] 8.68 µM | [17] 59.9 µM

CCC(C)(c1ccc(O)cc1)c1ccc(O)cc1
inactive: [1] | [2] | [3] | [4] | [5] | [6] | [7] | [8] | [9] | [10] | [11] | [13] | [14] | [15] | [16] | [17] | [18] | [19]
active: [12] 87.3 µM | [20] 87.1 µM and 71 µM

Source: PubChem BioAssay (EPA / NIEHS)
